Source: PubChem BioAssay (several laboratories)
Only some compounds are listed: those with a hit (about 1.8% of all), similar ones and a draw of the others.
m5-HT2A agonist: activates the mouse 5-HT2A serotonin receptor; P35363; CHO-K1 mHTR2A beta-arrestin complementation, luminescence; percent of 30 µM serotonin response; activation, % at 7.6 µM; hit rate 0.66% among 360,000; AID 624169;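 active = activation above a run cutoff, the mean activation of all tested compounds plus 3 SD, cut at about 14% in these data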;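 also: 0% = plate median of compound wells and 100% = 30 µM serotonin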
TLR4 MyD88 comp: TLR4-MyD88 interaction inhibition in cells. hit rate 0.18% among 200,000. inhibition, % at 8.4 µM. HeLa CL3-4 TLR4/MyD88 BLA complementation, FRET ratio. O00206+Q99836; in the data active = inhibition above about 25%;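 also: 0% = vehicle and 100% = reference inhibitor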
NOD2 RIPK2 PPI: NOD2-RIPK2 protein interaction inhibition. CHO BLA complementation NOD2-RIPK2, CCF4 ratio. inhibition, % at 4.98 µM. hit rate 0.38% among 360,000; in the data active = inhibition above about 21%;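 also: 0% = vehicle only and 100% = reference blocker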
Rtt109 Vps75: C. albicans Rtt109 histone acetyltransferase inhibition. purified Rtt109/Vps75, ThioGlo CoA-SH fluorescence, 4 h. inhibition, % at 34.9 µM. hit rate 0.16% among 330,000. Q5AAJ8;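 active = inhibition of at least 50% in every replicate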
Target sequence (Q5AAJ8 whole entry, looked up): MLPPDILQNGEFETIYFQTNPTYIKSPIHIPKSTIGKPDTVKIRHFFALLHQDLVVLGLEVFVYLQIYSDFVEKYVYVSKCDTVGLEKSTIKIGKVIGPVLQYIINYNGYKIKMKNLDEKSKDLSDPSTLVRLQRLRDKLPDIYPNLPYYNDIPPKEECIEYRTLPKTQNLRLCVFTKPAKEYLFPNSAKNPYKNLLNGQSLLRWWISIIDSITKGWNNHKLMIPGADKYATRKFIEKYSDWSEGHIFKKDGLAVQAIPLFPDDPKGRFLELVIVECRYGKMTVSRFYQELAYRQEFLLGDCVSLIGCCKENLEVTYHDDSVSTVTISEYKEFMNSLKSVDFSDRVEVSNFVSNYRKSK
LANA-H2B inh: blocks KSHV LANA binding to histone H2A/H2B | Q9QR71 | cell-free LANA-H2A/H2B peptide, fluorescence polarization | inhibition, % (no concentration beside the values) | hit rate 0.6% among 320,000; in the data active = inhibition mostly above about 10%, no sharp cut-off; inactive = mostly below about 6.7%
TLR9-MyD88 block: TLR9-MyD88 interaction inhibition. Q9NR96+Q99836. CHO BLA complementation TLR9-MyD88, CCF4 FRET ratio. inhibition, % at 4.98 µM. hit rate 0.21% among 340,000;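 active = inhibition above the mean over all tested compounds plus 3 SD, cut at about 21% in these data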;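 also: 0% = DMSO only wells and 100% = clavulanate BLA inhibitor control wells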
MOR ag counter: counter-screen for mouse HTR2A agonists: human mu opioid receptor agonists; shares compounds with m5-HT2A agonist; U2OS OPRM1 beta-arrestin PathHunter, luminescence; DMSO 0%, DAMGO 9.3 µM 100%; activation, % at 9.3 µM; hit rate 5.3% among 2,300; AID 624380;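 active = mean activation above the mean of DMSO-only wells plus 3 SD, cut at about 0.5% in these data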
m5-HT2A ag conf: confirmation of mouse HTR2A serotonin receptor agonists; shares compounds with m5-HT2A agonist; CHO-K1 PathHunter beta-arrestin recruitment, luminescence; DMSO 0%, 30 µM serotonin 100%; activation, % at 7.6 µM; hit rate 19% among 2,300;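 active = mean activation across triplicates above the hit threshold derived in the original primary screen, cut at about 15% in these data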
* hit, by the source's call; · = no result given.

SMILES	m5-HT2A agonist	TLR4 MyD88 comp	NOD2 RIPK2 PPI	Rtt109 Vps75	LANA-H2B inh	TLR9-MyD88 block	MOR ag counter	m5-HT2A ag conf
Cc1cccc(CCNC(=O)C2CCCN(S(=O)(=O)c3cnc[nH]3)C2)c1 (stereo unspecified)	14.6*	-6.6	5.8	-11.8	2.8	11.4	-0.7	-5.4
O=S(=O)(Nc1ccncc1)c1ccc(Cl)cc1	-7.6	-9.4	6.0	-5.9	1.1	-4.7	·	·
CCCOC(=O)c1ccc(NC(=O)Cc2cccs2)cc1	-8.7	·	-3.4	2.8	-3.0	1.1	·	·
CCCn1c(SCC(=O)NCCc2ccc(Cl)cc2Cl)n[nH]c1=O	15.9*	-0.3	-5.1	-2.8	-25.7	-5.4	-0.3	-0.1
FC(F)(F)c1cccc(CN2CCN(c3ncccn3)CC2)c1	20.5*	·	1.9	1.6	0.1	-2.5	-0.6	65.9*
CCOC(=O)/C(=C\c1ccc(N2CCC(c3ccccc3)=N2)cc1)C(C)=O	1.3	·	-0.2	2.3	·	-10.8	·	·
OCC1OC(n2ccc3c(NO)ncnc32)C(O)C1O (stereo unspecified)	18.0*	·	-16.7	3.1	·	2.4	0.3	12.9
Cc1ccc(C)c(C(=O)CCC(=O)Nc2cccnc2)c1	15.1*	-8.1	-6.7	10.7	0.9	7.6	-0.5	-0.3
CCc1cc[n+](C(C(=S)Nc2cccc(C)c2)=C([O-])c2ccc(C)c([N+](=O)[O-])c2)cc1	14.6*	·	-2.8	0.1	·	-1.9	-0.9	-3.9
Cc1cc([N+](=O)[O-])ccc1NC(=O)c1cncc(Br)c1	15.8*	-10.6	0.7	-3.3	-2.2	-6.2	-0.5	-4.9
CC1(C)OC(=O)C2=C(C[C@@H](CCOCc3ccccc3)O[C@@H]2c2ccc(F)cc2)O1	-8.3	·	-4.8	·	·	·	·	·
O=C(O)c1ccccc1N/N=C\c1ccnc2ccccc12	14.5*	0.2	-4.6	-4.1	6.3	4.9	-0.6	1.4
CCc1ccccc1NC(=O)CN1CCN(C(=O)CNC(=O)c2ccc(N3CCCC3=O)cc2)CC1	-1.8	·	-9.0	-0.1	1.3	2.4	·	·
COc1cc(OC)cc(-c2c(Sc3ccccc3)c3cc(-c4ccc(OC)c(F)c4)ccc3n2C)c1	6.0	·	-2.5	·	·	·	·	·
O=C(O)CCC(=O)N1CCN(S(=O)(=O)c2ccc3ccccc3c2)CC1	4.2	·	10.7	2.8	1.3	-2.2	·	·
COC(=O)[C@@]12C[C@@H](CC(=O)N3CCN(C(=O)C4CC4)CC3)C(=O)N(Cc3ccco3)C1=CCC(C)(C)C2	5.2	·	-10.4	·	·	·	·	·
CCN1CCN(c2cc(C)c3cc(NC(=S)N4CCOCC4)ccc3n2)CC1	1.9	6.6	2.0	9.2	-5.5	4.5	·	·
CCOC(=O)C1(Cc2cccc(Cl)c2)CCCN(C(=O)c2cc(C)n(C)n2)C1 (stereo unspecified)	16.7*	·	-17.7	-0.2	1.6	-5.1	-0.8	-2.2
O=C1COc2ccc(C(=O)COC(=O)c3ncc(Cl)c(Cl)c3Cl)cc2N1	7.5	·	-8.0	-3.4	1.1	-8.9	·	·
Nc1c(C(=O)Nc2ccc3c(c2)OCCO3)nnn1Cc1ccccc1Cl	18.5*	·	0.9	13.5	3.2	3.6	0.2	3.9
CCOC(=O)C1(CC2CC2)CCN(Cc2cc(Cl)c(O)c(OC)c2)CC1	19.6*	-0.3	-4.5	8.5	0.4	4.9	0.3	-4.5
CSc1ccc(/C=C/C(=O)OCC(=O)N2CCN(S(=O)(=O)c3ccc(C)cc3C)CC2)cc1	23.6*	·	7.4	-5.9	-0.6	-18.3	-0.5	-1.6
O=C(Nc1ccccc1)C(=O)Nc1cccnc1	21.8*	·	-5.2	2.8	-1.6	-3.6	-0.5	-2.3
Nc1ccc(-c2cc(-c3cccc(N)c3)nc(-c3ccccc3)n2)cc1	14.8*	3.2	-3.8	-0.4	-2.7	-4.2	-0.3	11.0
Fc1ccc(NCc2nnc3n2CCCCC3)cc1	19.5*	6.1	-3.6	-10.4	-8.8	4.2	0.0	3.1
SMILES	m5-HT2A agonist	TLR4 MyD88 comp	NOD2 RIPK2 PPI	Rtt109 Vps75	LANA-H2B inh	TLR9-MyD88 block	MOR ag counter	m5-HT2A ag conf
COc1ccc(/C=N/N=C/c2ccc(OC)c(OC)c2)cc1OC	-2.0	-2.0	2.6	-9.7	1.0	4.2	·	·
COc1ccc(C2=CC(c3sccc3C)n3nnnc3N2)cc1 (stereo unspecified)	15.0*	4.1	1.2	-6.4	-7.5	-8.6	0.1	2.1
Cc1ccc(SCC(=O)NC(=O)NC(C)C)c(C)c1	15.8*	3.8	-9.0	35.9	0.9	-5.6	0.2	4.9
Cc1ccc2nc(NC(=O)CSCC(=O)Nc3cc(C)on3)sc2c1	18.8*	·	-2.4	1.6	·	1.4	-0.6	-0.9
COc1ccccc1CN1CC(C(=O)NCc2cccc(C)n2)CCC1=O (stereo unspecified)	2.7	·	-11.7	0.6	-2.0	-4.1	·	·
CCN(c1ccc(OC)cc1)S(=O)(=O)c1ccc2c(c1)CCN2C(=O)CCC(=O)O	14.4*	3.8	3.6	26.9	-1.4	-2.2	-0.4	0.0
CS(=O)(=O)c1ccc2nc(NC(=O)c3ccc(Cl)cc3)sc2c1	18.1*	·	-3.1	-1.2	2.6	0.1	-0.5	2.9
COc1cc2c(cc1OC)-c1cc(Nc3ccccc3C)nc(=O)n1CC2	17.9*	·	-4.7	-0.2	-0.6	-15.5	-0.5	0.2
O=C(CSc1ccc2nnc(-c3ccncc3)n2n1)Nc1ccc2c(c1)OCO2	35.3*	8.2	-1.7	-15.3	-2.5	2.3	-0.2	-0.3
Cc1ccc2c(C)c(C(=O)Nc3c(C)n(C)n(-c4ccccc4)c3=O)oc2c1C	17.5*	1.4	-15.8	9.4	-1.9	0.4	-0.1	40.1*
Cc1ccc(S(=O)(=O)NC(=O)NCc2ccccn2)cc1	14.4*	6.6	-5.6	17.4	-28.5	5.6	-0.5	-2.7
Cc1nn2c(c1-c1ccccc1)NC1=C(C(=O)CCC1)C2c1ccccc1 (stereo unspecified)	15.6*	5.6	5.6	-2.3	-5.4	-1.6	-0.5	-3.4
Cc1ccc(-c2csc(NC(=O)c3ccccc3F)c2C(=O)O)cc1	2.0	·	-13.5	·	2.0	-4.9	·	·
O=C(c1nnsc1S(=O)(=O)c1ccc(Cl)cc1)N1CCOCC1	-3.7	19.7	20.7	-7.5	·	5.8	·	·
Cc1ccc(CN2CCNC(=O)C2CC(=O)O)o1 (stereo unspecified)	21.4*	9.4	10.6	19.9	-0.6	7.3	-0.6	-4.2
CN(C)c1ncnc2c1ncn2[C@H]1CN(Cc2cccnc2)C[C@@H](CO)O1	-0.2	·	-8.7	·	·	·	·	·
Cc1ccc(C(=O)N2N=C(CC(C)C)CC2(O)C(F)(F)F)o1 (stereo unspecified)	0.6	-1.0	-20.1	-4.0	3.6	-6.9	·	·
